Data reported in PubChem BioAssay AID376 (PDSP, 2006).
The campaign covered roughly 2,000 compounds. About 250 (12%) were called active. Cut-off read from the data, not from the text of the source: active = hERG blockade below about -20% or above about 20%; inactive = in between. Only a selection was taken, and actives are over-represented in it overall.

target: Voltage-gated inwardly rectifying potassium channel KCNH2 (Homo sapiens) (UniProt Q12809); test: KCNH2 potassium channel function modulators, cell-based (AID 376); settings: hERG-expressing cells, channel activity single-concentration screen; concentration not given here;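 note: 0% = buffer alone and 100% = reference blocker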
Sequence (Q12809 whole entry, looked up): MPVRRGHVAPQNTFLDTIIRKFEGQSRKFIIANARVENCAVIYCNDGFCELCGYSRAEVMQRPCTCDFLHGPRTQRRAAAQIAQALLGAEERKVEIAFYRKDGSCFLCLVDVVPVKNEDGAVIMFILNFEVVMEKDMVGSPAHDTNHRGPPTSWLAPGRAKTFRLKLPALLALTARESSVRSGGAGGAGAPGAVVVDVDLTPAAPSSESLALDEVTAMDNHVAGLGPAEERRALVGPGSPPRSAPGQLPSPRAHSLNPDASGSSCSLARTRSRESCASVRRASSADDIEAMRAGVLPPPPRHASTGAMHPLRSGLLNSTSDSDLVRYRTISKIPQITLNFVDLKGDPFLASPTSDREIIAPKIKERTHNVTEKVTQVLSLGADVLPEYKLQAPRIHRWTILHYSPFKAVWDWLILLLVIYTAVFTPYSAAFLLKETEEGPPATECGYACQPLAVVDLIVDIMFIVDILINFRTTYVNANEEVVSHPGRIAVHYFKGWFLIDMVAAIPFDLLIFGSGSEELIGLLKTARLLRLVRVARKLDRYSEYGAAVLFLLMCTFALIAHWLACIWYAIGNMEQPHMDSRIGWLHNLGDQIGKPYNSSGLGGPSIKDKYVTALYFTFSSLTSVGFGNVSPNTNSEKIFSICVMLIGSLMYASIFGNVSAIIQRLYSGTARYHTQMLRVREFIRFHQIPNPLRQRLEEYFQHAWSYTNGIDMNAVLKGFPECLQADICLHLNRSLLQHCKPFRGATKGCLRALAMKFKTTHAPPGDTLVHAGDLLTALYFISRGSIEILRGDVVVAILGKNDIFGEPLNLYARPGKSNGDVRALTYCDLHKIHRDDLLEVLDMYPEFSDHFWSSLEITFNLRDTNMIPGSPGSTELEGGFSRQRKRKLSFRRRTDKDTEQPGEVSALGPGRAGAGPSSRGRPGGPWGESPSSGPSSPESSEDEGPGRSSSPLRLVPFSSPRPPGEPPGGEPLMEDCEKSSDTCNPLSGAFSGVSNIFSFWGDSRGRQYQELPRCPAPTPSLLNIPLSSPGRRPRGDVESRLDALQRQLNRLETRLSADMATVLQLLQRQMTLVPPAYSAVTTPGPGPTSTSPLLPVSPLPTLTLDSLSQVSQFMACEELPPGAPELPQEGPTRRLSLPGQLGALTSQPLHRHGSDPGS

SMILES | hERG blockade
COc1ccc(C(C)c2cc3c(cc2O)OCO3)cc1 (centres undefined) | 30% (active)
Cc1ccc(CCCC(=O)O)cc1C | 6.44% (inactive)
Cc1cc(-c2cc(C)c(O)c(C(C)(C)C)c2)cc(C(C)(C)C)c1O | 0.0679% (inactive)
CCCCCC(O)C1C(=O)OC(C)C(O)C=CC=CC=CC=CC=C(C)C(O)CC(O)CC(O)CC(O)CC(O)CC(O)CC1O (centres undefined) | -9.84% (inactive)
CC(=NO)c1cccc[n+]1Cc1ccccc1 | -12.2% (inactive)
Cc1[nH]c2ccccc2c1-c1cc(-c2cc(-c3c(C)[nH]c4ccccc34)on2)no1 | -7.59% (inactive)
Cn1c(=O)c2c(nc(NCCNc3nc4c(c(=O)n(C)c(=O)n4C)n3C)n2C)n(C)c1=O | -7.81% (inactive)
CC(C[n+]1ccccc1)=NN=C(N)N | 12.9% (inactive)
O=C(c1nc2ccc([N+](=O)[O-])cc2[nH]c1=O)C(O)c1ccc2c(c1)OCO2 (centres undefined) | -14.1% (inactive)
CC1OC(O)C(O)C(O)C1O (centres undefined) | 8.47% (inactive)
Cc1ccc(C(=N)c2ccccc2Cc2cccc3ccccc23)c2ccccc12 | -5.31% (inactive)
Nc1ccc(N=Nc2c(S(=O)(=O)O)cc3ccccc3c2S(=O)(=O)O)cc1 | 5.01% (inactive)
CCC1=C(CC2NCCc3ccccc32)CC2c3cc(OC)c(OC)cc3CCN2C1 (centres undefined) | 47.5% (active)
Fc1cccc(Cl)c1C=NN=C1c2ccccc2-c2ccccc21 | 4.24% (inactive)
CCC1CCC2C3CC=C4CC(OC(C)=O)C(N)CC4(C)C3CCC12C (centres undefined) | 63.9% (active)
CN(CCc1ccccn1)c1ccc2c(c1)Cc1ccccc1-2 | 20.3% (active)
COc1ccc2c(c1)[n+]([O-])c(C(C)=NNC(N)=S)c(C)[n+]2[O-] | -7.37% (inactive)
O=C(O)CCC(=O)c1ccc2sc3ccccc3c2c1 | -5.18% (inactive)
NC(=O)C(=Cc1ccncc1)c1cccc2ccccc12 | -12.9% (inactive)
N#CC(C#N)=NNc1ccc2cn[nH]c2c1 | -4.08% (inactive)
Cc1ccc(S(=O)(=O)OC2CC(C(C)(C)C)CCC2c2ccccc2)cc1 (centres undefined) | 2.36% (inactive)
O=C(O)CN(CC(=O)O)c1ccccc1 | -27.7% (active)
O=C(O)CCCSc1ccccc1 | 8.71% (inactive)
NS(=O)(=O)c1ccc(N=Nc2c[nH]c(=O)c(O)c2)cc1 | 14% (inactive)
CC(C)(CO)N1CCN(C(=S)Nc2ccccc2)CC1 | 0.768% (inactive)

SMILES | hERG blockade
CC12CCC(=O)C=C1CCC1C2C(O)CC2(C)C1CCC2(O)C(=O)COC(=O)C1CCCC1 (centres undefined) | -2.63% (inactive)
CCCCN1CSC(=S)N(Cc2ccccc2)C1 | 13.4% (inactive)
OC(COc1cccc2ccccc12)CN1CCOCC1 (centres undefined) | 2.26% (inactive)
O=C(NCc1cccs1)OC1CC2CCC1C2 (centres undefined) | -2.2% (inactive)
O=C(O)c1cc2c(cc1S(=O)(=O)O)C1C(C3C2C2(Cl)C(Cl)=C(Cl)C3(Cl)C2(Cl)Cl)C2(Cl)C(Cl)=C(Cl)C1(Cl)C2(Cl)Cl (centres undefined) | 3.63% (inactive)
NCc1ccc(C(=O)O)cc1 | -10.8% (inactive)
Cc1ccc(S(=O)(=O)NC(=O)OC23COCN2COC3)cc1 | -18.8% (inactive)
CC(CO)(CO)Nc1ncnc2ccccc12 | 2.95% (inactive)
O=C(O)CCC(=O)Nc1ccc2ccccc2c1 | 10% (inactive)
O=C(O)C(Cc1cc(I)c(O)c(I)c1)C1CCCCC1 (centres undefined) | 35.2% (active)
CN1CCN(CN2C(=O)C3C4C=CC(C3C2=O)C2C3C(=O)N(CN5CCN(C)CC5)C(=O)C3C42)CC1 (centres undefined) | 2.12% (inactive)
N#CNC(N)=Nc1ccc(Cl)cc1 | -2.36% (inactive)
O=c1c[n+](CCCC[n+]2cc(=O)o[nH]2)[nH]o1 | -2.64% (inactive)
Cc1cn(C2CC(N=[N+]=[N-])C(CO)O2)c(=O)[nH]c1=O (centres undefined) | 9.12% (inactive)
O=C(O)CCC(C(=O)O)N1C(=O)C2C3CCC(C3)C2C1=O (centres undefined) | 7.54% (inactive)
Cc1cc(N2CCN(C)CC2)n2nc(-c3ccc(Cl)cc3)nc2n1 | 90% (active)
CN1CCN(CCCBr)CC1 | 25.3% (active)
NC(Cc1ccnnc1)C(=O)O (centres undefined) | -0.431% (inactive)
CC(C)CN(CC#N)CC(C)C | 1.01% (inactive)
CC(C)(SCc1ccccc1)C(N)C(=O)O (centres undefined) | 2.47% (inactive)
CC(CCC(=O)O)C1CCC2(C)C3C(=O)CC4C(C)(C)C(O)CCC4(C)C3C(=O)CC12C (centres undefined) | 2.84% (inactive)
O=C(O)c1cc(-c2ccc3cc4c(cc3c2)OCO4)nc2ccccc12 | 17.2% (inactive)
Nc1nc(-c2ccccc2)c(-c2ccccc2)c(-c2nc(N)nc(-c3ccccc3)c2-c2ccccc2)n1 | 1.5% (inactive)
CC1(CO)C(O)CCC2(C)C1CCC1CC3CC12CCC3(O)COC(=O)CN (centres undefined) | 14.2% (inactive)
